In PubChem BioAssay (NCATS):
Records with an inconclusive call do not appear. The source made the active and inactive calls. Unless noted, calls come from the whole dose curve; as a rule, active = well fitted curve in the direction sought with a large enough effect; inconclusive = small, poorly fitted or top-dose-only effect, or another doubt; inactive = no such curve, though single readings can be large; an effect the other way counts as inactive or inconclusive.

Tests used:
[1] = target: Transient receptor potential cation channel subfamily V member 1 (Homo sapiens) (UniProt Q8NER1); test: HTS Assay for Compounds that Act as Enhancers of the Vanilloid Receptor 1 (AID 488979); note: 0% is about no effect
Sequence of Transient receptor potential cation channel subfamily V member 1 (Homo sapiens) (Q8NER1 whole entry, looked up): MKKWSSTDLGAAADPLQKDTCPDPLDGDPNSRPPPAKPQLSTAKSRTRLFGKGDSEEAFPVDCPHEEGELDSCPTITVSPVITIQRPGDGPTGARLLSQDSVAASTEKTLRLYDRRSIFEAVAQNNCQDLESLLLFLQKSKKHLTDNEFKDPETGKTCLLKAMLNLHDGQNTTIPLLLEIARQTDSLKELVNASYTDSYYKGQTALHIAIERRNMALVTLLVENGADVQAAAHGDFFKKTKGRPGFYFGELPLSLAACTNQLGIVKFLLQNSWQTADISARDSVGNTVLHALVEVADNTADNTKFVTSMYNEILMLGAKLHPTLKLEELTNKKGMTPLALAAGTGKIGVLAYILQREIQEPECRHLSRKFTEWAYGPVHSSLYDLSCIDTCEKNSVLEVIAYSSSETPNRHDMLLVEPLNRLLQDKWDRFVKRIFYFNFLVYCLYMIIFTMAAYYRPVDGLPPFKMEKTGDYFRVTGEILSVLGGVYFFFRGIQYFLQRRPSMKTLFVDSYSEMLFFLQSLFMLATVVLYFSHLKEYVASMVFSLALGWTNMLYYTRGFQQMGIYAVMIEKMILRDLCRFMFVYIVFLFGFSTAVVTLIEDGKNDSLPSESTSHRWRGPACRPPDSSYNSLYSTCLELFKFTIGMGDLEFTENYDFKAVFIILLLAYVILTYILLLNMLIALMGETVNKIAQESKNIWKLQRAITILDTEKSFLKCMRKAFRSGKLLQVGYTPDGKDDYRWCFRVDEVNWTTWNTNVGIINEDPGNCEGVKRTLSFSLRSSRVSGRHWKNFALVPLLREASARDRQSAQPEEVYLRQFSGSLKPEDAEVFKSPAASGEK
How it was run: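 TRPV1 cells loaded with Fluo-8 calcium dye; compound added and Ca2+ signal (ex 480/em 520 nm) followed 3 min, then capsaicin at EC20 added and read 2 more min to detect enhancement.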

[2] = target: Thyrotropin receptor (Homo sapiens) (UniProt P16473); test: qHTS Assay for Antagonists of the Thyroid Stimulating Hormone Receptor (AID 488980); note: series mostly up to about 58 µM; 0% is about no effect
How it was run: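 Inhibition of cAMP raised by EC80 TSH (4 nM final) was read by HTRF, with lysate cAMP competing against cAMP-d2 for cryptate antibody after 30 min at room temperature. The cells were transfected HEK293 held in phosphodiesterase inhibitor RO 20-1724 at 70 uM.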

[3] = target: D(1A) dopamine receptor (Homo sapiens) (UniProt P21728); test: HTS Assay for Allosteric Agonists of the Human D1 Dopamine Receptor: Primary Screen for Agonists (AID 488981); note: 0% is about no effect
Sequence of D(1A) dopamine receptor (Homo sapiens) (P21728 whole entry, looked up): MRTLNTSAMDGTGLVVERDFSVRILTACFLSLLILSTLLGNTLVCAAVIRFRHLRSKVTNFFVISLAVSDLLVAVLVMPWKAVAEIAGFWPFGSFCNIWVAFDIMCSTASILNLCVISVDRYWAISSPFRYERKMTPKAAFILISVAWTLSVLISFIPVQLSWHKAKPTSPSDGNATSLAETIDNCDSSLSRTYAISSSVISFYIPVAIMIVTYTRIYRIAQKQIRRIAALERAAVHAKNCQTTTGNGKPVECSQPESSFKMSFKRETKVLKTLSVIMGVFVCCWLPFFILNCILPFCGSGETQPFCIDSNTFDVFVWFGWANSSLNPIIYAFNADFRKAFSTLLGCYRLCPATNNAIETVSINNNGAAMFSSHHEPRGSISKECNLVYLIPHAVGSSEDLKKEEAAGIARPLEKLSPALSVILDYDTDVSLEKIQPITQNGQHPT
How it was run: (§1)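 Tetracycline-induced HEK293 Trex D1 cells with forced coupling to calcium, loaded with no-wash calcium dye; kinetic fluorescence read 180 s after compound addition for agonism, then a further 180 s after an EC20 dopamine challenge for potentiation.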

[4] = target: D(1A) dopamine receptor (Homo sapiens) (UniProt P21728); test: HTS Assay for Allosteric Agonists of the Human D1 Dopamine Receptor: Primary Screen for Potentiators (AID 488982); note: potency is the fitted concentration of half-maximal effect
How it was run: as §1

[5] = target: D(1A) dopamine receptor (Homo sapiens) (UniProt P21728); test: HTS Assay for Allosteric Agonists of the Human D1 Dopamine Receptor: Primary Screen for Antagonists (AID 488983);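 note: calcium flux response to an EC80 dopamine challenge measured with no-wash dye; % is set by controls: 0 for no effect and ±100 for the full control effect; nearly all actives have a fitted effect of over 65% in size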
How it was run: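 Screening of inducible HEK293 T-REx D1 cells: compound first, EC80 dopamine 180 s later, each phase read kinetically for calcium over 180 s.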

[6] = target: ATPase family AAA domain-containing protein 5 (Homo sapiens) (UniProt Q96QE3); test: Validation screen for small molecules that inhibit ELG1-dependent DNA repair in human embryonic kidney (HEK293T) cells expressing luciferase-tagged ELG1 (AID 493107);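 note: cells co-treated with the DNA-damaging agent 5-fluorouridine alongside compound; series mostly up to about 46 µM; % is set by controls: 0 for no effect and ±100 for the full control effect; inhibitors lower the ELG1-luciferase luminescence signal; nearly all actives have a fitted effect of over 70% in size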
Sequence of ATPase family AAA domain-containing protein 5 (Homo sapiens) (Q96QE3 whole entry, looked up, the tested form may be a part): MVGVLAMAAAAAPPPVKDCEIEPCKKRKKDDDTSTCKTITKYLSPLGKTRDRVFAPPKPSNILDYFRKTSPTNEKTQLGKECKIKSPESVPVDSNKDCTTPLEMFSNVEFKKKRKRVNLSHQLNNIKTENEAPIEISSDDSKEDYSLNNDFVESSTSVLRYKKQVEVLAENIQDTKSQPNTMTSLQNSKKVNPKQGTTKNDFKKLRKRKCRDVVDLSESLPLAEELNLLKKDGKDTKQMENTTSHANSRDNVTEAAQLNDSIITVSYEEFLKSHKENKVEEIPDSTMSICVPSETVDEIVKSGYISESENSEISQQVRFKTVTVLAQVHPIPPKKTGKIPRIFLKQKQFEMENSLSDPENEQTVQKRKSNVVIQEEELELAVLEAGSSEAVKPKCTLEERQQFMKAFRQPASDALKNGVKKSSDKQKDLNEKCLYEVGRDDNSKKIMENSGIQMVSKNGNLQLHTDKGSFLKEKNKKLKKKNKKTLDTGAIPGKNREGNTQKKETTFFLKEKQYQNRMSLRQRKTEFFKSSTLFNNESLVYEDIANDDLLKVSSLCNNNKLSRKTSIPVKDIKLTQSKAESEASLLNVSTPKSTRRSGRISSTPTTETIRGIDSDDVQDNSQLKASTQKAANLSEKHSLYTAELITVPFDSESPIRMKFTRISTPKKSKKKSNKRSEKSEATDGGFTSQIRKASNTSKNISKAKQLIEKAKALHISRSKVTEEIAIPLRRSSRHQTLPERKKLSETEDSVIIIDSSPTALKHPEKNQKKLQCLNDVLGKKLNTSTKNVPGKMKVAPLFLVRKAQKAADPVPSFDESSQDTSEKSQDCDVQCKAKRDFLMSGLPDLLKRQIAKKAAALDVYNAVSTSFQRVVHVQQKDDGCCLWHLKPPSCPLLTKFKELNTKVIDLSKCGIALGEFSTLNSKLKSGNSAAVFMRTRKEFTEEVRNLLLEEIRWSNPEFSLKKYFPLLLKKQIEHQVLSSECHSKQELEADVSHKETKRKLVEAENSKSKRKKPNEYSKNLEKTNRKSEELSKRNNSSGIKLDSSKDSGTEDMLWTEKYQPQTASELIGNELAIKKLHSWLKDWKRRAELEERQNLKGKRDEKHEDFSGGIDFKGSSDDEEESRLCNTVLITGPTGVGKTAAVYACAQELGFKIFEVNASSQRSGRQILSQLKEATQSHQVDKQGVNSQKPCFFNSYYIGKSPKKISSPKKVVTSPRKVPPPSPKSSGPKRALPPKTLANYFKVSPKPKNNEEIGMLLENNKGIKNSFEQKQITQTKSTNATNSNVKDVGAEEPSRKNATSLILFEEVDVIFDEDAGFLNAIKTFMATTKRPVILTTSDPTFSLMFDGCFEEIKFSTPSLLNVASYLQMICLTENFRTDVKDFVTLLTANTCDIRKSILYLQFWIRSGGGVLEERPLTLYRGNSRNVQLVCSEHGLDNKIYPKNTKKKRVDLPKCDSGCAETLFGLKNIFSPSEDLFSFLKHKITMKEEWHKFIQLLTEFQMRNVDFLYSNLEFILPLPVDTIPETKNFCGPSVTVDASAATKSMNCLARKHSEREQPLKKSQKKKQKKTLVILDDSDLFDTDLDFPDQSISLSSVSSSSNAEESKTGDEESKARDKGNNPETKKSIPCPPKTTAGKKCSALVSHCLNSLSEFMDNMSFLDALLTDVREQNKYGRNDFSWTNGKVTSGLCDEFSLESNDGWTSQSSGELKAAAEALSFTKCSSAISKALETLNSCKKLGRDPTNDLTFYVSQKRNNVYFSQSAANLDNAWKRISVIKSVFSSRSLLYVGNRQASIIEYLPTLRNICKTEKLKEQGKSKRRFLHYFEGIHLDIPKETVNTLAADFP
How it was run: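 Quantitative HTS in HEK293T cells carrying luciferase-tagged ELG1, stimulated with 5-fluorouridine alongside compound for 16 hr. Loss of luciferase signal marks inhibition of ELG1 response.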

[7] = target: Thyrotropin-releasing hormone receptor (Homo sapiens) (UniProt P34981); test: qHTS for Small Molecule Agonists and Allosteric Enhancers of Human TRH Receptor: Validation Screen for Agonists (AID 493127;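 active = calcium activation more than 3 SD above the typical response in the agonist read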;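 note: intracellular calcium rise by fluo-8 fluorescence before TRH EC20 addition; 0% is about no effect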); settings: TRH receptor agonist cell assay; at 2 µM; stronger effect = higher value
Sequence of Thyrotropin-releasing hormone receptor (Homo sapiens) (P34981 whole entry, looked up): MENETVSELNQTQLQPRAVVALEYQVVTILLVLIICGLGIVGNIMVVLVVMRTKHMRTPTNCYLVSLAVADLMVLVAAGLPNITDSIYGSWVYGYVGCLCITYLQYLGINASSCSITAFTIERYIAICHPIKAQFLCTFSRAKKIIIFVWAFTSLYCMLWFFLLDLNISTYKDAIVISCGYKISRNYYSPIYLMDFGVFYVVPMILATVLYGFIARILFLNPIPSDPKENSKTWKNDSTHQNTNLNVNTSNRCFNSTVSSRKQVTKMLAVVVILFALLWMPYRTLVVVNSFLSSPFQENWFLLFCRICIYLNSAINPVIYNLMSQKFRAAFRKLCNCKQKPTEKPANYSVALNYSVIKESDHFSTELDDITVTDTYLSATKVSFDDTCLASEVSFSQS
How it was run: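 Gq-coupled calcium mobilization in TRHR cells after compound addition, monitored kinetically with fluo-8 dye on an FDSS reader.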

[8] = Nrf2 qHTS screen for inhibitors: Validation (AID 493153; active = well fitted inhibition curve with a large enough effect in the main read-out, with a control signal flat, not every such curve was filed as active); settings: Potency: luciferase luminescence; viability change: measured here: cytotoxicity max response
How it was run: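 Dose-response validation uses reporter A549 cells with firefly luciferase under an antioxidant response element. Compounds stay on cells 18-24 h at 37°C, and luminescence indicates Nrf2-driven transcription.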

[9] = qHTS for Inhibitors of Cell Surface uPA Generation: Validation Assay (AID 493164);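 note: RAW 264.7 macrophage cells exposed to compound for 18 h; 0% is about no effect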
How it was run: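 RAW 264.7, 4000 cells/well, o/n plating; cpd 7-pt 1:5 dilution 2.45 nM–38.3 uM final; 18 h, 37 C/5% CO2; ATP-Lite, 5 s luminescence exposure.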

[10] = target: Galactokinase (Homo sapiens) (UniProt P51570); test: qHTS Validation Assay for Inhibitors of Human Galactokinase (GALK) (AID 493189); note: 0% is about no effect
Sequence of Galactokinase (Homo sapiens) (P51570 whole entry, looked up): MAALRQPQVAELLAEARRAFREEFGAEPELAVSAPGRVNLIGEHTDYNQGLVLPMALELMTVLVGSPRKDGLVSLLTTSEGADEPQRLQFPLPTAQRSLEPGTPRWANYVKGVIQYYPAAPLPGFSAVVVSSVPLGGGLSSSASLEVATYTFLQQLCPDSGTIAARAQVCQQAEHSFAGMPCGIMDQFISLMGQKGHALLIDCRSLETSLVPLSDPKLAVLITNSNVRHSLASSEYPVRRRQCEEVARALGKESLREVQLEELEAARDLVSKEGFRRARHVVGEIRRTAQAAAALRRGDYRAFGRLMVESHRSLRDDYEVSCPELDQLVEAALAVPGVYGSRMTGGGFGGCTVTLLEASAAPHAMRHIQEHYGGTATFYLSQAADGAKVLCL
How it was run: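 Inhibition was measured as remaining ATP, detected by luciferase luminescence after a 1 h room-temperature reaction. Final conditions: 5 nM GALK, 100 uM galactose, 35 uM ATP, pH 8.0 HEPES buffer.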

[11] = Validation screen for small molecules that induce DNA re-replication in SW480 colon adenocarcinoma cells (AID 504364); note: potency is the fitted concentration of half-maximal effect
How it was run: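 Cells are treated 48 hr with test compound, stained 40 min with Hoechst at 37 C, and scanned for nuclear fluorescence; compounds inducing re-replication increase nuclei with elevated intensity.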

[12] = target: Peptidyl-prolyl cis-trans isomerase NIMA-interacting 1 (Homo sapiens) (UniProt Q13526); test: qHTS Validation Assay to Find Inhibitors of Pin1 (AID 504536; active = well fitted inhibition curve with a large enough effect in the polarisation, with a control signal flat, not every such curve was filed as active; the % refers to the polarisation;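 note: 0% = full Pin1 enzyme wells and -100% = no-enzyme wells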)
Sequence of Peptidyl-prolyl cis-trans isomerase NIMA-interacting 1 (Homo sapiens) (Q13526 whole entry, looked up): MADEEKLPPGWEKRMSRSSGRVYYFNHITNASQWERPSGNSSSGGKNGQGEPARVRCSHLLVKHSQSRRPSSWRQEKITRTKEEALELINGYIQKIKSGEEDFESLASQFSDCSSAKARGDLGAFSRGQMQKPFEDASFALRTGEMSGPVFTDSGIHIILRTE
How it was run: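 Fluorescence polarization competition: compounds (titration) displace HiFluor-488-labeled Pin1-1b peptide from Pin1 (0.3 uM final) in pH 7.5 HEPES buffer with DTT, 10 min at room temperature; %Activity normalized to no-enzyme wells, curves fitted.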

[13] = target: Phosphoglycerate kinase, glycosomal (Trypanosoma brucei brucei) (UniProt P07378); test: qHTS Validation Assay to Find Inhibitors of Phosphoglycerate Kinase (AID 504547);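 note: control wells lack PGK and mark full inhibition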
How it was run: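 PGK activity was coupled to GAPDH (100nM final), which generates the unstable substrate 1,3-bisphosphoglycerate in-well. Reactions ran 60 minutes at room temperature in 100mM TEA pH 7.6, 5mM MgCl2, 0.01% Tween-20, then Kinase-Glo Plus luminescence was read.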

[14] = target: phosphoglycerate mutase (Leishmania major) (UniProt Q4Q090); test: qHTS Validation Assay to Find Inhibitors of Phosphoglycerate Mutase (AID 504548); settings: Potency: inhibition qHTS; note: series mostly up to about 58 µM; % is set by controls: 0 for no effect and ±100 for the full control effect
How it was run: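 Luminescent end-point read-out via Kinase-GloPlus after a 10-minute development. Reaction: 1.25nM Leishmania major PGAM with substrate and compound, 45 minutes at room temperature in TEA buffer (pH 7.6) with MgCl2 and Tween-20.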

[15] = qHTS for Inhibitors of ATXN expression: Validation of Cytotoxic Assay (AID 588349);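 note: cells exposed to compound for 72 hr; % is set by controls: 0 for no effect and ±100 for the full control effect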
How it was run: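 HEK293, compound dose series, 72 hr / 37 degrees C; viability via CellTiter Glo (intracellular ATP).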

[16] = qHTS for Inhibitors of ATXN expression: Validation (AID 588378); note: series mostly up to about 57 µM; % is set by controls: 0 for no effect and ±100 for the full control effect; nearly all actives have a fitted effect of over 75% in size
How it was run: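 Luciferase luminescence (Bright-Glo) from an ATXN2-FFLuc HEK293 line after 24 h compound exposure at 37 °C, preceded by a CellTiter-Fluor fluorescence viability read. Serial dilutions of a reference ATXN2 inhibitor and a luciferase inhibitor served as controls.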

[17] = Validation screen for small molecules that induce genotoxicity in human embryonic kidney (HEK293T) cells expressing luciferase-tagged ELG1 (AID 493106); note: 0% is about no effect
How it was run: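 Reporter-gene quantitative HTS in HEK293T cells carrying luciferase-tagged ELG1, whose level climbs under genotoxic stress. Compound exposure lasts 16 hr at 37 °C before luciferase detection.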

[18] = target: Ubiquitin carboxyl-terminal hydrolase 1 (Homo sapiens) (UniProt O94782); test: Inhibitors of USP1/UAF1: Pilot qHTS (AID 504865);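 note: rhodamine fluorescence freed from ubiquitin-rhodamine substrate followed over time; top concentration of the series differs between compounds; % is set by controls: 0 for no effect and ±100 for the full control effect; nearly all actives have a fitted effect of over 35% in size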
Sequence of Ubiquitin carboxyl-terminal hydrolase 1 (Homo sapiens) (O94782 whole entry, looked up): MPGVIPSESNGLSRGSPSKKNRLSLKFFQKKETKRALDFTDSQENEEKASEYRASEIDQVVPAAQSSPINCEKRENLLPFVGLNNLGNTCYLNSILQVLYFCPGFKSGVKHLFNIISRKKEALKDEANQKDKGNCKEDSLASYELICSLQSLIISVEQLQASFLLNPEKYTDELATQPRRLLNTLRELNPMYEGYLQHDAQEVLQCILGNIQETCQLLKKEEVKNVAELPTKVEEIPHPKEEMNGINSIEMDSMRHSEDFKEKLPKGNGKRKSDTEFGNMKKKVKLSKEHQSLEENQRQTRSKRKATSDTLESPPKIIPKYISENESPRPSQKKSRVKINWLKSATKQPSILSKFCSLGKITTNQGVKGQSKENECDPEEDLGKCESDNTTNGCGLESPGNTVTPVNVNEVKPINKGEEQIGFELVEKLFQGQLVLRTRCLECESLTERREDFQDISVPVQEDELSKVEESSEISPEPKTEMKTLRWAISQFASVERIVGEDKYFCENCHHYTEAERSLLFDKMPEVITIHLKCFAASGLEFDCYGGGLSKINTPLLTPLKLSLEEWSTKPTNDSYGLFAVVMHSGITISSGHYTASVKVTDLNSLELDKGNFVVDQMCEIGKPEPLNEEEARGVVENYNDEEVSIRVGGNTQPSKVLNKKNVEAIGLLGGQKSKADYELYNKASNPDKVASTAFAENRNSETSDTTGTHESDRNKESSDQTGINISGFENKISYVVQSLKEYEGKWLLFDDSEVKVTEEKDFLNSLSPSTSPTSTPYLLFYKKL
How it was run: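 Deubiquitinase activity followed as kinetic rhodamine fluorescence release from 150 nM Ub-Rho. 1 nM USP1/UAF1 with compound, after 15 min room-temperature preincubation, in HEPES pH 7.8 buffer containing TCEP, EDTA, BSA and Tween-20.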

[19] = target: Tyrosyl-DNA phosphodiesterase 1 (Homo sapiens) (UniProt Q9NUW8); test: Confirmation Assay for Inhibitors of Tyrosyl-DNA Phosphodiesterase (TDP1) (AID 489007); settings: recombinant human TDP1 enzymatic activity, dose-response; note: potency is the fitted concentration of half-maximal effect; nearly all actives have a fitted effect of over 40% in size
How it was run: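 Confirmation of primary-screen follow-ups in a qHTS format. Substrate cleavage by Tdp1 (1 nM) of a 3'-phosphotyrosine-FITC, 5'-biotin oligo (15 nM) was monitored as decreased AlphaScreen signal after a 5 min room-temperature reaction.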

O=C1OC(=O)C2C3CCC(O3)C12 (stereo not drawn)
inactive: outcome [1] | outcome [2] | Potency [3] | Potency [4] | Potency [5] | Potency [6] | activation [7] 0.938% | Potency [8] | outcome [9] | Potency [10] | Potency [11] | Potency [12] | Potency [13] | Potency [14] | Potency [15] | Potency [16]
-3.78%: viability change [8]

C[C@H](NC(=O)/C(C#N)=C/c1ccc(O)c(O)c1)c1ccccc1
-7.12%: viability change [8]
inactive: outcome [1] | outcome [2] | Potency [3] | Potency [4] | Potency [17] | Potency [6] | activation [7] -3.19% | Potency [8] | outcome [9] | Potency [10] | Potency [12] | Potency [13] | Potency [14] | Potency [18]

COc1cc([C@@H]2c3cc4c(cc3[C@H](O)C3COC(=O)[C@@H]32)OCO4)cc(OC)c1OC (stereo partly drawn)
inactive: outcome [1] | outcome [2] | Potency [3] | Potency [4] | Potency [5] | Potency [6] | activation [7] 0.5% | outcome [9] | Potency [10] | Potency [12] | Potency [13] | Potency [14] | Potency [16]

C=C(C)C1CC=C(C(=O)O)CC1 (stereo not drawn)
inactive: outcome [1] | outcome [2] | Potency [3] | Potency [4] | Potency [17] | Potency [6] | activation [7] 1.12% | Potency [8] | outcome [9] | Potency [10] | Potency [11] | Potency [12] | Potency [13] | Potency [14] | Potency [15] | Potency [16]
1.77%: viability change [8]

Nc1ncnc2c1ncn2C1CCCC1
4.78%: viability change [8]
inactive: outcome [1] | outcome [2] | Potency [3] | Potency [4] | Potency [5] | Potency [6] | activation [7] 1.12% | Potency [8] | Potency [10] | Potency [11] | Potency [12] | Potency [13] | Potency [14] | Potency [18] | Potency [15] | Potency [16]

C[C@@H](NCCc1ccc(O)cc1)[C@@H](O)c1ccc(O)cc1
9.14%: viability change [8]
inactive: outcome [1] | outcome [2] | Potency [3] | Potency [4] | Potency [17] | Potency [6] | activation [7] 1.12% | Potency [8] | outcome [9] | Potency [10] | Potency [11] | Potency [12] | Potency [13] | Potency [14] | Potency [18] | Potency [15] | Potency [16]

CO/N=C(\C(=O)N[C@@H]1C(=O)N2C(C(=O)O)=C(CSc3nc(=O)c(O)nn3C)CSC12)c1csc(N)n1 (stereo partly drawn)
inactive: outcome [1] | outcome [2] | Potency [3] | Potency [4] | Potency [17] | Potency [6] | activation [7] 1.12% | Potency [8] | outcome [9] | Potency [10] | Potency [11] | Potency [13] | Potency [14] | Potency [18] | Potency [15] | Potency [16]
3.25%: viability change [8]
active: Potency [19] 3160 nM

NC(=O)CC[C@H](N)C(=O)O
inactive: outcome [1] | outcome [2] | Potency [3] | Potency [4] | Potency [17] | Potency [6] | activation [7] -0.625% | Potency [8] | outcome [9] | Potency [10] | Potency [11] | Potency [12] | Potency [13] | Potency [18] | Potency [15] | Potency [16]
2.88%: viability change [8]

NCC(O)C1CCCCCCC1 (stereo not drawn)
inactive: outcome [1] | outcome [2] | Potency [3] | Potency [4] | Potency [5] | Potency [6] | activation [7] 1% | Potency [8] | Potency [10] | Potency [11] | Potency [12] | Potency [13] | Potency [14] | Potency [18]
3.56%: viability change [8]

O=C(O)C1CCCNC1 (stereo not drawn)
active: Potency [4] 2310 nM
1.96%: viability change [8]
inactive: outcome [1] | outcome [2] | Potency [3] | Potency [5] | Potency [6] | activation [7] 0.625% | Potency [8] | outcome [9] | Potency [11] | Potency [12] | Potency [13] | Potency [14] | Potency [18] | Potency [15] | Potency [16]

NC1C=CC=C(C(=O)O)C1 (stereo not drawn)
inactive: outcome [1] | outcome [2] | Potency [3] | Potency [4] | Potency [5] | Potency [6] | activation [7] -0.125% | Potency [8] | outcome [9] | Potency [10] | Potency [11] | Potency [12] | Potency [13] | Potency [18] | Potency [15] | Potency [16]
17.7%: viability change [8]

CCC1(O)CC2CN(CCc3c([nH]c4ccccc34)[C@@](C(=O)OC)(c3cc4c(cc3OC)N(C)C3[C@]45CCN4CC=C[C@@](CC)([C@@H](OC(C)=O)[C@]3(O)C(=O)OC)[C@H]45)C2)C1 (stereo partly drawn)
inactive: outcome [1] | outcome [2] | Potency [3] | Potency [4] | activation [7] -0.125% | outcome [9] | Potency [10] | Potency [12] | Potency [14] | Potency [18]
active: Potency [11] 20.6 nM

N[C@H](C(=O)O)c1cc(O)cc(O)c1
inactive: outcome [1] | outcome [2] | Potency [3] | Potency [4] | Potency [6] | activation [7] 0.0625% | Potency [8] | outcome [9] | Potency [10] | Potency [11] | Potency [13] | Potency [14] | Potency [18] | Potency [15] | Potency [16]
13.1%: viability change [8]

O=C(O)c1ccccc1Nc1cccc(OCc2ccc3ccccc3n2)c1
-13.9%: viability change [8]
inactive: outcome [1] | outcome [2] | Potency [3] | Potency [4] | Potency [17] | Potency [6] | activation [7] -5.56% | Potency [8] | outcome [9] | Potency [11] | Potency [12] | Potency [13] | Potency [15] | Potency [16]
